Assay results: the supplement of paper PMC9262897, “Low-cost anti-mycobacterial drug discovery using engineered E. coli” (Nature Communications, 2022)
Structures can show the parent of a compound that is named as a salt. ± gives the standard deviation of the averaged measurements.

Tests used:
Assay in all cases: growth (OD600 after 10 h); higher = more growth (less inhibition)
[1] = system: E. coli TESEC Alr+ wild-type control; conditions: compound 0.1 mM; raw OD600 reference: median of DMSO wells 0.241, cell-free background 0.041
Method: (§1)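 TESEC Mtb Alr E. coli, or the Alr+ wild-type control, in 384-well plates with Prestwick library compounds at 0.1 mM and 1% DMSO, across arabinose induction levels of 1E3 to 1E7 nM. Growth is read as OD600 after 10 h at 37 °C in triplicate biological replicates.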

E. coli TESEC Mtb Asd = conditions: compound 0.1 mM
Method: (§2)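 TESEC E. coli strains in which the native enzyme is deleted and replaced by arabinose-inducible Mtb Asd, DapB, CysH or TrpD, each grown in its selective medium. Strains were screened against the Prestwick library at 0.1 mM and 1% DMSO in 384-well format at low and high arabinose induction. Growth is read as OD600 after 10 h in triplicate.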

E. coli TESEC Mtb DapB = conditions: compound 0.1 mM
Method: as §2

[2] = system: E. coli TESEC Alr+ wild-type control; conditions: compound 0.1 mM; raw OD600 reference: median of DMSO wells 0.49, cell-free background 0.052
Method: (§3)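 TESEC Mtb Alr E. coli (ΔaraC ΔtolC ΔentC Δalr ΔdadX, arabinose-inducible Mtb Alr) or the Alr+ wild-type control strain, grown in defined M9-fructose medium without D-alanine in 96-well plates with Prestwick library compounds at 0.1 mM and 1% DMSO. Low Alr induction is 0.1 µM arabinose and high induction is 10 mM arabinose.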

E. coli TESEC Mtb Alr [3] = conditions: compound 0.1 mM
Method: as §3

E. coli TESEC Mtb Alr [4] = conditions: compound 0.1 mM; remark: listed apart in the source
Method: as §1

[5] = arabinose induction (level): High, raw OD600 reference: median of DMSO wells 0.331, cell-free background 0.041
[6] = arabinose induction (level): Low, raw OD600 reference: median of DMSO wells 0.417, cell-free background 0.041
[7] = arabinose induction (level): High, raw OD600 reference: median of DMSO wells […], cell-free background 0.041
[8] = arabinose induction (level): Low, raw OD600 reference: median of DMSO wells 0.227, cell-free background 0.041
[9] = arabinose 100 nM, raw OD600 reference: median of DMSO wells 0.413, cell-free background 0.052
[10] = arabinose 10000000 nM, raw OD600 reference: median of DMSO wells […], cell-free background 0.052

CN(C)CCCO[C@@H]1[C@H]2OC(C)(C)O[C@H]2O[C@@H]1[C@H](O)CO [Amiprilose hydrochloride]
growth [1]: 0.23 ± 0.012
growth (E. coli TESEC Mtb Asd; [5]): 0.411 ± 0.073
growth (E. coli TESEC Mtb Asd; [6]): 0.385 ± 0.076
growth (E. coli TESEC Mtb DapB; [7]): 0.199 ± 0.017
growth (E. coli TESEC Mtb DapB; [8]): 0.269 ± 0.046
growth [2]: 0.613 ± 0.04
growth (E. coli TESEC Mtb Alr [3]; [9]): 0.405 ± 0.013
growth (E. coli TESEC Mtb Alr [3]; [10]): 0.337 ± 0.022

CC(=O)OCC(=O)[C@@]1(O)CC[C@H]2[C@@H]3CCC4=CC(=O)C=C[C@]4(C)[C@@]3(F)[C@@H](O)C[C@@]21C [Isoflupredone acetate]
growth [1]: 0.206 ± 0.028
growth (E. coli TESEC Mtb Asd; [5]): 0.348 ± 0.046
growth (E. coli TESEC Mtb Asd; [6]): 0.413 ± 0.056
growth (E. coli TESEC Mtb DapB; [7]): 0.21 ± 0.01
growth (E. coli TESEC Mtb DapB; [8]): 0.253 ± 0.038
growth [2]: 0.422 ± 0.029
growth (E. coli TESEC Mtb Alr [3]; [9]): 0.389 ± 0.0064
growth (E. coli TESEC Mtb Alr [3]; [10]): 0.286 ± 0.01

CC(=O)N(CC(O)CN(C(C)=O)c1c(I)c(C(=O)NCC(O)CO)c(I)c(C(=O)NCC(O)CO)c1I)c1c(I)c(C(=O)NCC(O)CO)c(I)c(C(=O)NCC(O)CO)c1I (configuration not stated) [Iodixanol]
growth [1]: 0.235 ± 0.0081
growth (E. coli TESEC Mtb Alr [4]; arabinose 1000 nM, raw OD600 reference: median of DMSO wells 0.294, cell-free background 0.041): 0.303 ± 0.015
growth (E. coli TESEC Mtb Alr [4]; arabinose 10000 nM, raw OD600 reference: median of DMSO wells 0.264, cell-free background 0.041): 0.26 ± 0.0054
growth (E. coli TESEC Mtb Alr [4]; arabinose 100000 nM, raw OD600 reference: median of DMSO wells 0.201, cell-free background 0.041): 0.182 ± 0.022
growth (E. coli TESEC Mtb Alr [4]; arabinose 1000000 nM, raw OD600 reference: median of DMSO wells 0.193, cell-free background 0.041): 0.177 ± 0.0052
growth (E. coli TESEC Mtb Alr [4]; arabinose 10000000 nM, raw OD600 reference: median of DMSO wells 0.146, cell-free background 0.041): 0.1415 ± 0.00091
growth (E. coli TESEC Mtb Asd; [5]): 0.358 ± 0.082
growth (E. coli TESEC Mtb Asd; [6]): 0.421 ± 0.015
growth (E. coli TESEC Mtb Alr [3]; [9]): 0.406 ± 0.013
growth (E. coli TESEC Mtb Alr [3]; [10]): 0.334 ± 0.0038

Nc1nc2c(ncn2COCCO)c(=O)[nH]1 [Acyclovir]
growth [1]: 0.255 ± 0.014
growth (E. coli TESEC Mtb Asd; [5]): 0.374 ± 0.016
growth (E. coli TESEC Mtb Asd; [6]): 0.416 ± 0.047
growth (E. coli TESEC Mtb DapB; [7]): 0.206 ± 0.005
growth (E. coli TESEC Mtb DapB; [8]): 0.26 ± 0.024
growth [2]: 0.47 ± 0.04
growth (E. coli TESEC Mtb Alr [3]; [9]): 0.413 ± 0.011
growth (E. coli TESEC Mtb Alr [3]; [10]): 0.355 ± 0.029

O=C(c1ccc(F)cc1)C1CCN(CCn2c(=O)[nH]c3ccccc3c2=O)CC1 [Ketanserin tartrate hydrate]
growth [1]: 0.183 ± 0.0037
growth (E. coli TESEC Mtb Asd; [5]): 0.243 ± 0.075
growth (E. coli TESEC Mtb Asd; [6]): 0.393 ± 0.039
growth (E. coli TESEC Mtb DapB; [7]): 0.203 ± 0.02
growth (E. coli TESEC Mtb DapB; [8]): 0.251 ± 0.056
growth [2]: 0.491 ± 0.043
growth (E. coli TESEC Mtb Alr [3]; [9]): 0.407 ± 0.011
growth (E. coli TESEC Mtb Alr [3]; [10]): 0.2801 ± 0.002

COc1cc(C)nc(-n2nc(C)cc2OC)n1 [Epirizole]
growth [1]: 0.2428 ± 0.0024
growth (E. coli TESEC Mtb Asd; [5]): 0.342 ± 0.051
growth (E. coli TESEC Mtb Asd; [6]): 0.465 ± 0.042
growth (E. coli TESEC Mtb DapB; [7]): 0.192 ± 0.025
growth (E. coli TESEC Mtb DapB; [8]): 0.238 ± 0.054
growth [2]: 0.493 ± 0.031
growth (E. coli TESEC Mtb Alr [3]; [9]): 0.421 ± 0.011
growth (E. coli TESEC Mtb Alr [3]; [10]): 0.27 ± 0.12

CC1CCc2c(N3CCC(O)CC3)c(F)cc3c(=O)c(C(=O)O)cn1c23 (configuration not stated) [Nadifloxacin]
growth [1]: 0.04253 ± 5.8e-05
growth (E. coli TESEC Mtb Asd; [5]): 0.0522 ± 0.007
growth (E. coli TESEC Mtb Asd; [6]): 0.0485 ± 0.0008
growth (E. coli TESEC Mtb DapB; [7]): 0.0495 ± 0.00066
growth (E. coli TESEC Mtb DapB; [8]): 0.0498 ± 0.0021
growth [2]: 0.0538 ± 0.0013
growth (E. coli TESEC Mtb Alr [3]; [9]): 0.0535 ± 0.00072
growth (E. coli TESEC Mtb Alr [3]; [10]): 0.05197 ± 5.8e-05

CCCCC1=NC2(CCCC2)C(=O)N1Cc1ccc(-c2ccccc2-c2nnn[nH]2)cc1 [Irbesartan]
growth [1]: 0.152 ± 0.0053
growth (E. coli TESEC Mtb Asd; [5]): 0.198 ± 0.03
growth (E. coli TESEC Mtb Asd; [6]): 0.21 ± 0.029
growth (E. coli TESEC Mtb DapB; [7]): 0.204 ± 0.014
growth (E. coli TESEC Mtb DapB; [8]): 0.263 ± 0.048
growth [2]: 0.528 ± 0.12
growth (E. coli TESEC Mtb Alr [3]; [9]): 0.346 ± 0.012
growth (E. coli TESEC Mtb Alr [3]; [10]): 0.167 ± 0.014

N=C(N)NC(=O)c1nc(Cl)c(N)nc1N [Amiloride hydrochloride dihydrate]
growth [1]: 0.236 ± 0.012
growth (E. coli TESEC Mtb Asd; [5]): 0.387 ± 0.036
growth (E. coli TESEC Mtb Asd; [6]): 0.428 ± 0.033
growth (E. coli TESEC Mtb DapB; [7]): 0.203 ± 0.0053
growth (E. coli TESEC Mtb DapB; [8]): 0.278 ± 0.035
growth [2]: 0.497 ± 0.071
growth (E. coli TESEC Mtb Alr [3]; [9]): 0.407 ± 0.014
growth (E. coli TESEC Mtb Alr [3]; [10]): 0.392 ± 0.015

COC(c1ccccc1)(c1ccccc1)[C@H](Oc1nc(C)cc(C)n1)C(=O)O [Ambrisentan]
growth [1]: 0.217 ± 0.0053
growth (E. coli TESEC Mtb Asd; [5]): 0.284 ± 0.072
growth (E. coli TESEC Mtb Asd; [6]): 0.315 ± 0.053
growth (E. coli TESEC Mtb DapB; [7]): 0.191 ± 0.016
growth (E. coli TESEC Mtb DapB; [8]): 0.234 ± 0.021
growth [2]: 0.535 ± 0.022
growth (E. coli TESEC Mtb Alr [3]; [9]): 0.41 ± 0.008
growth (E. coli TESEC Mtb Alr [3]; [10]): 0.354 ± 0.015

CN(C)CCC(c1ccc(Br)cc1)c1ccccn1 (configuration not stated) [Brompheniramine maleate]
growth [1]: 0.218 ± 0.0069
growth (E. coli TESEC Mtb Asd; [5]): 0.179 ± 0.0086
growth (E. coli TESEC Mtb Asd; [6]): 0.302 ± 0.079
growth (E. coli TESEC Mtb DapB; [7]): 0.179 ± 0.01
growth (E. coli TESEC Mtb DapB; [8]): 0.253 ± 0.025
growth [2]: 0.45 ± 0.043
growth (E. coli TESEC Mtb Alr [3]; [9]): 0.398 ± 0.011
growth (E. coli TESEC Mtb Alr [3]; [10]): 0.339 ± 0.02

NC12CC3CC(CC(C3)C1)C2 [Adamantamine fumarate]
growth [1]: 0.253 ± 0.0038
growth (E. coli TESEC Mtb Asd; [5]): 0.353 ± 0.052
growth (E. coli TESEC Mtb Asd; [6]): 0.457 ± 0.0081
growth (E. coli TESEC Mtb DapB; [7]): 0.2 ± 0.0046
growth (E. coli TESEC Mtb DapB; [8]): 0.214 ± 0.0073
growth [2]: 0.469 ± 0.056
growth (E. coli TESEC Mtb Alr [3]; [9]): 0.407 ± 0.0076
growth (E. coli TESEC Mtb Alr [3]; [10]): 0.368 ± 0.026

C[C@H]1O[C@@H](O[C@H]2[C@@H](O)C[C@H](O[C@H]3[C@@H](O)C[C@H](O[C@H]4CC[C@@]5(C)[C@H](CC[C@@H]6[C@@H]5C[C@@H](O)[C@]5(C)[C@@H](C7=CC(=O)OC7)CC[C@]65O)C4)O[C@@H]3C)O[C@@H]2C)C[C@H](O)[C@@H]1O [Digoxin]
growth [1]: 0.232 ± 0.0079
growth (E. coli TESEC Mtb Asd; [5]): 0.28 ± 0.057
growth (E. coli TESEC Mtb Asd; [6]): 0.413 ± 0.046
growth (E. coli TESEC Mtb DapB; [7]): 0.196 ± 0.016
growth (E. coli TESEC Mtb DapB; [8]): 0.236 ± 0.045
growth [2]: 0.617 ± 0.038
growth (E. coli TESEC Mtb Alr [3]; [9]): 0.414 ± 0.0055
growth (E. coli TESEC Mtb Alr [3]; [10]): 0.329 ± 0.044

CC(C)(C)NC[C@@H](O)COc1cccc2c1CCCC2=O [(+) -Levobunolol hydrochloride]
growth [1]: 0.226 ± 0.012
growth (E. coli TESEC Mtb Asd; [5]): 0.459 ± 0.021
growth (E. coli TESEC Mtb Asd; [6]): 0.467 ± 0.022
growth (E. coli TESEC Mtb Alr [3]; [9]): 0.412 ± 0.012
growth (E. coli TESEC Mtb Alr [3]; [10]): 0.339 ± 0.013

C[N+]1(CCCCC[N+]2(C)CCCC2)CCCC1 [Pentolinium bitartrate]
growth [1]: 0.24 ± 0.0027
growth (E. coli TESEC Mtb Asd; [5]): 0.296 ± 0.037
growth (E. coli TESEC Mtb Asd; [6]): 0.424 ± 0.02
growth [2]: 0.515 ± 0.11
growth (E. coli TESEC Mtb Alr [3]; [9]): 0.415 ± 0.011
growth (E. coli TESEC Mtb Alr [3]; [10]): 0.361 ± 0.006
